Screening results (PubChem)
SW480 rereplic = inducers of DNA re-replication in SW480 colon cancer cells. AID 624297. Potency, µM (doses to about 46.1 µM), hits mostly activators. 1.8% of 340,000 active. SW480 DNA re-replication, Hoechst DNA content imaging, 48 h; further: nearly all actives have a fitted effect of over 55% in size
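Image-based DNA-content assay: after two days of treatment, nuclei were labelled with the DNA dye Hoechst and imaged, and hits were compounds raising the count of nuclei showing high fluorescence intensity.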
Chronic BCR inh = chronic active BCR signaling inhibition; 0.05% of 340,000 active; Potency, µM (titrated, usually from 46.1 µM), actives largely listed as inhibitors; ABC-DLBCL IkBa-CBG/CBR reporter, luminescence ratio, 4 h; active means well fitted inhibition curve with a large enough effect in the signal ratio, with a control signal flat, not every such curve was filed as active; inconclusive means small, poorly fitted or top-dose-only effect, or effect the other way, or a change in a side signal; the % refers to the signal ratio
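Cell line TMD8 (human ABC DLBCL), stably expressing tet-inducible CBG68-IkBa fusion and CBR; IMDM/0.5% FBS; cpd up to 46 uM; dox induction, 4 h, 37C/5% CO2; dual luminescence; green/red ratio; MG132 control.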
MCF10A rerep = induces DNA re-replication in MCF 10a normal breast cells | 2.9% of 350,000 active | MCF 10A DNA re-replication, Hoechst nuclear intensity, 48 h | Potency, µM (series often up to 46.1 µM), usual class: activators; further: nearly all actives have a fitted effect of over 50% in size
TDP1 cell noCPT = qHTS for Inhibitors of human tyrosyl-DNA phosphodiesterase 1 (TDP1): qHTS in cells in absence of CPT; AID 686978, 2013; Potency, µM (highest dose often 46.2 µM), most hits filed as inhibitors; 15% of 420,000 active; DT40 Tdp1-/- hTDP1 cells, no CPT, ATP luminescence, 48 h; further: nearly all actives have a fitted effect of over 55% in size
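Chicken DT40 Tdp1-/- cells stably complemented with human TDP1 were seeded at 400 cells/well with DMSO in place of 20 nM camptothecin. After compound pinning, cells grew at least 48 hr at 37 °C; viability read by CellTiter-Glo luminescence.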
DT40 TDP1 CPT = DT40-hTDP1 cell growth loss with CPT; chicken DT40 Tdp1-/-;hTDP1 cells + 20 nM CPT, ATP luminescence, 48 h; Potency, µM (series often up to 46.2 µM), hits mostly inhibitors; 12% of 420,000 active; further: nearly all actives have a fitted effect of over 55% in size
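Chicken DT40 Tdp1-/- cells stably complemented with human TDP1 were seeded at 400 cells/well in medium containing 20 nM camptothecin, exposed to pin-transferred compounds, and grown at 37 °C for at least 48 hr. Viability was read as ATP luminescence.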
IL1B secr inh = inflammasome signaling inhibition, IL-1 beta readout; 4.7% of 360,000 active; activity change, % at 57.5 µM; THP-1 LPS/ATP IL-1B secretion, AlphaLISA, 16 h; active compounds read low; AID 743279; in the data active means activity change below about -50%; inconclusive means mostly about -30% to -49%
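Secreted IL-1B measured by AlphaLISA bead assay after 16 h compound exposure of THP-1 cells; compounds (final up to 57.5 uM) added 1 h before LPS (250 ng/mL) and ATP (1.25 mM) stimulation; lower signal means less secretion.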
Each line names hits and unclear results; the compound was inactive in the other large screens. Only some compounds are listed: those with a hit (about 19% of all), similar ones and a draw of the others. Unless noted, the call rests on the fitted dose curve; in most records, active means well fitted curve in the direction sought with a large enough effect; inconclusive means small, poorly fitted or top-dose-only effect, or another doubt; inactive means no such curve, though single readings can be large; an effect the other way counts as inactive or inconclusive.

NS(=O)(=O)c1ccc(CCNC(c2ccccc2)c2ccccc2)cc1	Chronic BCR inh inconclusive, MCF10A rerep inconclusive, TDP1 cell noCPT 23µM, DT40 TDP1 CPT inconclusive
CCc1ccc(/C([O-])=C(/C(=S)NCCN2CCOCC2)[n+]2ccccc2)cc1	MCF10A rerep 6.5µM
COc1cccc(OCc2ccc(Cl)cc2)c1C#N	Chronic BCR inh inconclusive, TDP1 cell noCPT 18µM, DT40 TDP1 CPT inconclusive
O=c1c2cc(NC(=S)NC3CCN(Cc4ccccc4)CC3)ccc2nc2n1CCCCC2	SW480 rereplic inconclusive, MCF10A rerep inconclusive, TDP1 cell noCPT 14.6µM, DT40 TDP1 CPT inconclusive
CN(C)c1ccc(-c2nc(NC3CCNCC3)c3ccccc3n2)cc1	TDP1 cell noCPT 1.2µM, DT40 TDP1 CPT 1.3µM (no result: SW480 rereplic, Chronic BCR inh, MCF10A rerep, IL1B secr inh)
O=c1oc(-c2ccccc2)cc(Cl)c1Cl	SW480 rereplic 9.2µM, Chronic BCR inh inconclusive, MCF10A rerep 2.9µM, TDP1 cell noCPT 1.8µM, DT40 TDP1 CPT 1.6µM, IL1B secr inh -100
Cn1c(=O)c2c(nc(NCc3ccc4c(c3)OCO4)n2Cc2ccccc2)n(C)c1=O	SW480 rereplic inconclusive, MCF10A rerep inconclusive, TDP1 cell noCPT inconclusive, DT40 TDP1 CPT inconclusive
Cc1nc2c3ccccc3nc(NNC(=O)CCC(=O)NCCN3CCN(c4ccccc4)CC3)n2n1	none
COc1ccc(-c2sc3cc4c(cc3c2C#Cc2cncn2C)OCO4)cc1	Chronic BCR inh inconclusive, TDP1 cell noCPT 14.6µM, DT40 TDP1 CPT 25.9µM
CCC(=O)NC1Cc2ccccc2C(c2ccccc2)C1 (configuration not stated)	TDP1 cell noCPT inconclusive (no result: SW480 rereplic, Chronic BCR inh, MCF10A rerep, IL1B secr inh)
CN1C(=O)[C@@](O)(c2cn(C)c3ccccc23)c2cc(Br)ccc21	TDP1 cell noCPT inconclusive, DT40 TDP1 CPT inconclusive (no result: SW480 rereplic, Chronic BCR inh, MCF10A rerep)
Cc1ccc(N=Nc2c(N)[nH]n3c(=O)cc(C)nc23)cc1	MCF10A rerep inconclusive, TDP1 cell noCPT 15µM, DT40 TDP1 CPT inconclusive
Cc1cccc(OCC(=O)Nc2ccccc2N2CCCC2)c1C	SW480 rereplic inconclusive, MCF10A rerep inconclusive, TDP1 cell noCPT inconclusive, DT40 TDP1 CPT inconclusive
Cc1cc(Nc2ccc(Cl)cc2)n(-c2cccc(Cl)c2)n1	SW480 rereplic inconclusive, MCF10A rerep 26µM, TDP1 cell noCPT inconclusive, DT40 TDP1 CPT inconclusive
Cc1ccc2nc3c(cc2c1)c(NC(=O)C(C)(C)C)nn3CC(C)C	SW480 rereplic inconclusive, MCF10A rerep 2.91µM
COc1ccc(OC)c(NC(=O)c2nc(S(=O)(=O)Cc3ccccc3)ncc2Cl)c1	SW480 rereplic inconclusive, Chronic BCR inh inconclusive, MCF10A rerep 1.6µM, TDP1 cell noCPT 0.58µM, DT40 TDP1 CPT 0.58µM, IL1B secr inh -102
Cc1ccc(C)c(S(=O)(=O)N2CCN(C(=O)CCC(=O)c3cc(C)sc3C)CC2)c1	TDP1 cell noCPT 23µM, DT40 TDP1 CPT inconclusive, IL1B secr inh -54
CCc1ccc(OCC(O)CN2CCC(CN3C(=O)c4cccc5cccc(c45)C3=O)CC2)cc1 (configuration not stated)	TDP1 cell noCPT 21µM, DT40 TDP1 CPT 15µM
CCCCOc1ccc(C(=O)NCC2(N3CCN(C)CC3)CCCCC2)cc1	TDP1 cell noCPT 18.4µM, DT40 TDP1 CPT inconclusive (no result: SW480 rereplic, Chronic BCR inh, MCF10A rerep, IL1B secr inh)
CC1(C(=O)NCc2ccc3c(c2)OCO3)CCN1C(=O)CC1CCCC1 (configuration not stated)	TDP1 cell noCPT inconclusive, DT40 TDP1 CPT inconclusive (no result: SW480 rereplic, Chronic BCR inh, MCF10A rerep)
O=c1[nH]c(=O)n(-c2ccccc2)c2c1C(C(F)(F)F)(C(F)(F)F)N=C(C1CCCCC1)N2	Chronic BCR inh inconclusive, TDP1 cell noCPT 23µM, DT40 TDP1 CPT inconclusive
CCOC(=O)Nc1ccc2nc3n(c(=O)c2c1)CCCCC3	DT40 TDP1 CPT inconclusive
CC(C)n1c(=O)nc(-c2ccccc2)c2cc3c(cc21)OCO3	TDP1 cell noCPT inconclusive (no result: SW480 rereplic, Chronic BCR inh, MCF10A rerep)
CC(=O)Nc1ccc(OS(=O)(=O)c2ccc(Cl)cc2)cc1	none
